Experimental data taken from PubChem BioAssay AID624300 (Southern Research Specialized Biocontainment Screening …, 2012).
The whole screen tested about 2,400 compounds, of which about 360 (15%) were called active. The list is a sample of the results. Measured potencies and affinities stand elsewhere. Unmarked numbers belong to inactive results.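 Rule for the calls: active = viability falls under 70% at one or more tested concentrations, taken as toxicity; inactive = viability stays over 70% at every dose.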

assay: HeLa cell cytotoxicity, dose response, cytotoxicity control for MgcRacGAP inhibitor project (AID 624300); settings: CellTiter-Glo luminescence, 24 h; series mostly up to 100 µM; viability: at the top concentration;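 note: 100% = median of untreated control wells on the same plate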

Point of comparison: `O=c1c(-c2ccccc2Cl)c[nH]n1-c1ccccc1`, “viability” value 89.8%. Against it:
- N#CC1=C(S)N(c2ccccc2)C(c2ccc(-c3cccc(Cl)c3)o2)NC1=O (stereo not drawn) — higher, 97.1%
- COc1ccccc1N1CCN(CCCOc2ccc(F)cc2)CC1 — lower, 87.8%
- Cc1cccc(-c2n[nH]c(=S)n2/N=C/c2ccco2)c1 — higher, 101%
- CCOc1cc(CNc2ccc3c(c2)OCCO3)cc(Br)c1OCC(N)=O — higher, 101%
- CCOc1cc(CNc2ccc(N3CCOCC3)cc2)cc(Br)c1OCC — higher, 99.3%
- COc1cc(CNc2ccc(N3CCOCC3)cc2)cc(Br)c1OC — higher, 96.3%
- COc1ccc(CNc2ccc(N3CCN(C(C)=O)CC3)cc2)cc1OC — higher, 94.6%
- O=C(Cn1cnc([N+](=O)[O-])n1)N/N=C/c1ccc(O)cc1O — higher, 103%
- O=S(=O)(c1ccccc1)N1N=C(c2ccc(O)cc2)CC1c1ccco1 (stereo not drawn) — lower, 82.5%
- CN(C)c1ccc(NC(=O)c2ccc3nsnc3c2)cc1 — higher, 103%
- O=C(c1ccccc1)N1CCN(C2CCCCC2)CC1 — higher, 99%
- COc1ccc(/C=N/n2c(-c3n[nH]c4c3CCC4)n[nH]c2=S)c(OC)c1OC — higher, 113%
- Nc1n[nH]c(N)c1N=Nc1ccc2c(c1)OCO2 — higher, 98.6%
- O=C(CSc1ccc2ccccc2c1)N1CCN(c2ccc(O)cc2)CC1 — higher, 114%
- Oc1ccc(NC(=S)Nc2ccc(F)cc2)cc1 — higher, 99.5%
- Oc1ccc(NC(=S)N=Nc2c(O)[nH]c3ccccc23)cc1 — lower, 87%
- Oc1ccc(N2CCN(Cc3cc4c(cc3Br)OCCO4)CC2)cc1 — higher, 110%
- CC1CCN(CC(=O)Nc2ccc(S(=O)(=O)NC3CC3)cc2)CC1 — higher, 98.4%
- Cc1ccc(NC(=O)NC(=O)CN2CCN(c3ccc(O)cc3)CC2)c(C)c1 — higher, 98.6%
- CN(c1ccc(O)cc1)c1nc(-c2cccs2)cs1 — lower, 82%
- COc1ccc(CNC(=O)CN(C)Cc2ccc(C(C)(C)C)cc2)cc1 — lower, 87.3%
- CN1CCN(C=NC2=NN(c3cccc(C(F)(F)F)c3)CC2)CC1 — lower, 89.4%
- CCOC(=O)c1[nH]c(=S)n(Cc2ccccc2)c1C(=O)OCC — higher, 97.3%
- CN(C)c1ccc(NC(=O)COC(=O)c2ccc3c(c2)OCO3)cc1 — higher, 99.3%
- COC(=O)C1CCN(C(=O)COC(=O)/C=C/c2ccc(O)c(OC)c2)CC1 — higher, 99.1%
- CSc1nc(/C=C2\C=Nc3ccccc32)c(O)n1C — higher, 90.1%
- CCOC(=O)C1CCCN(C(=S)Nc2ccc(Nc3ccccc3)cc2)C1 (stereo not drawn) — higher, 98.2%
- CN(C)c1ccc(-n2cccc2/C=C/[N+](=O)[O-])cc1 — higher, 110%
- COc1ccc(-n2cnc(=S)[nH]c2=S)cc1 — higher, 93%
- COc1ccc(NC2CCCN(C(=O)c3ccccc3-c3ncc[nH]3)C2)cc1 (stereo not drawn) — higher, 99.3%
- CCN1CCN(CCOc2cccc(Cl)c2Cl)CC1 — higher, 98.5%
- COc1ccc(NC(=O)c2cc3ccc(O)cc3o/c2=N\O)cc1 — higher, 101%
- Cc1sc2ncnc(Nc3ccc(O)cc3)c2c1C — higher, 103%
- CCN(CC)S(=O)(=O)c1cccc(C(=O)N/N=C/c2ccc(OC)c(O)c2)c1 — higher, 106%
- Cc1c(O)ccc2c3c(c(=O)oc12)CCCC3 — higher, 98%
- Cc1ccc2c(c1)C(C)CC(C)(C)N2C(=O)CN1CCN(C)CC1 (stereo not drawn) — higher, 98.5%
- O=c1c(-c2cccc(Cl)c2)c[nH]n1-c1ccccc1 — lower, 84.1%
- Cc1ccc(OC(=O)CCC(=O)Nc2ccc(C)c(C)c2)cc1 — higher, 104%
- COc1cc(/C=C/C(=O)OCC(=O)NC(=O)NC(C)C)ccc1O — higher, 94.6%
- COc1ccc(N2CCN(C(=O)CCCn3nnnc3CN3CCOCC3)C(C)C2)cc1 (stereo not drawn) — higher, 98.7%
- O=C1/C(=C\c2ccc(O)cc2)SC(=S)N1/N=C/c1ccc(O)cc1 — lower, 88.5%
- Cc1cc(O)ccc1N=Cc1c(C(F)(F)F)[nH][nH]c1=O — higher, 96.6%
- Nc1ccc2c(c1)OCCOCCOCCOCCOCCO2 — higher, 97.6%
- Oc1ccccc1CNc1ccc2c(c1)OCCO2 — higher, 99.8%
- Nc1ccc2nc(CCCCc3nc4ccccc4[nH]3)[nH]c2c1 — higher, 96.5%
- CCOC(=O)c1cc(NCc2cccs2)ccc1N1CCOCC1 — higher, 95.5%
- CN1CCN(/N=C/c2nc(-c3ccccc3)n3ccccc23)CC1 — higher, 103%
- CN(C)c1ccc(Nc2ccc([N+](=O)[O-])cn2)cc1 — higher, 109%
- c1cc(CNc2ccc3c(c2)OCCO3)ccn1 — higher, 105%
- CN1CCCN(Cc2ccccc2C(F)(F)F)CC1 — higher, 96.8%
- Cc1ccc(CN2CCN(Cc3ccco3)CC2)cc1 — higher, 92.4%
- Cc1ccc(NC(=O)CN(C)C2CCCCC2)cc1Cl — higher, 122%
- CN1C(=O)NC(c2ccc(O)cc2)C2=C1CN(c1ccc(O)cc1)C2=O (stereo not drawn) — higher, 111%
- COc1ccc(/C=N/NC(=O)c2cccc(S(=O)(=O)N3CCCC3)c2)cc1O — higher, 98.2%
- CN(C)c1cc(NC(=O)CN2CCCC2)c2ccccc2n1 — higher, 91.6%
- CCOc1ccc(CNC2CCCc3ccccc32)cc1 (stereo not drawn) — lower, 87%
- Nc1ccn([C@@H]2O[C@H](CNCC3=CCOc4ccc(O)cc43)[C@@H](O)[C@H]2O)c(=O)n1 — higher, 103%
